Among all 310,000 compounds or so, about 14,000 (4.5%) showed an effect of 50% or more. Effects have a minus sign here. This is one part of a sample in which strong results are shown more often than they occur.
What follows are compounds tested against human ether-à-go-go-related gene (hERG) potassium channel (human, UniProt Q12809) (assay: primary screen, population patch clamp on CHO cells stably expressing hERG; higher = less effect of the substance).
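Further: peak tail current of the secondary pulse compared with the same well before compound.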

Sequence of human ether-à-go-go-related gene (hERG) potassium channel (Q12809 whole entry, looked up): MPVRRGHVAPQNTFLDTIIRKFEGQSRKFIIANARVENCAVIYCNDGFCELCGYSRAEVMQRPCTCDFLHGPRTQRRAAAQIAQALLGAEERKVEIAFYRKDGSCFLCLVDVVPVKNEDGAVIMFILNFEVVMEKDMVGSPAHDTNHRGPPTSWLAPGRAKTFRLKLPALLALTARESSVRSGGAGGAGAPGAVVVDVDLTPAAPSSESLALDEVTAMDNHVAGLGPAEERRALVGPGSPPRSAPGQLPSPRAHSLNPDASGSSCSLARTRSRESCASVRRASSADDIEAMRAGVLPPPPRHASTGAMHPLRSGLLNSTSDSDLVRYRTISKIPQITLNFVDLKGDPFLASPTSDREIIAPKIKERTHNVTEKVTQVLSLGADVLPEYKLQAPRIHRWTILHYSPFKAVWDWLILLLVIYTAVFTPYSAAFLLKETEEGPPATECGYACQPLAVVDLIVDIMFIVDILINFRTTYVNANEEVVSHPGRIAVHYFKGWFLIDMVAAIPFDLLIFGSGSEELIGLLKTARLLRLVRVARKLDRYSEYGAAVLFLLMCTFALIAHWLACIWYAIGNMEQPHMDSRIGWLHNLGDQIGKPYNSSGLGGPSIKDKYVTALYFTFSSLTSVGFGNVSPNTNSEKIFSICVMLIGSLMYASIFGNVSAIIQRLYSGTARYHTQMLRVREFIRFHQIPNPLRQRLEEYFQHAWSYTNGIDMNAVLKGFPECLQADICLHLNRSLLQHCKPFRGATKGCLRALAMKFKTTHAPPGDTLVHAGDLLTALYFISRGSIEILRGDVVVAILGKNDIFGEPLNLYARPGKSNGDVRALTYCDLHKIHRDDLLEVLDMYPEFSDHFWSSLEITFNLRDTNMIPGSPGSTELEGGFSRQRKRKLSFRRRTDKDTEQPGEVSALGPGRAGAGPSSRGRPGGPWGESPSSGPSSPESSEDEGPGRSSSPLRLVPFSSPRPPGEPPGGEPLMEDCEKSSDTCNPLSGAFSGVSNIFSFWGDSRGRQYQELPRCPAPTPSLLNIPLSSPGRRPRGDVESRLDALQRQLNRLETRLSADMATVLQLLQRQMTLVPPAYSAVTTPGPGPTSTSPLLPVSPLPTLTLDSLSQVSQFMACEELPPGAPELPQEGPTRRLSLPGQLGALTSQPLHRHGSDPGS

| Structure (SMILES) | hERG current change (%, negative = inhibition) at 10uM [%] |
| --- | --- |
| CCOC(=O)C(C(=O)Nc1ccc(C)cc1)C1CCCCC1 (stereo not drawn) | 0.407 |
| O=C(NC1CCCC1)C(c1ccc(Cl)cc1)N1CCN(C2CCCCC2)CC1 (stereo not drawn) | -59.3 |
| Cc1cc(C(=O)NNC(=O)/C=C/c2ccc(F)cc2)c(C)o1 | 1.41 |
| Cl.NC1=NC2(CCCCC2)N(c2cccc(Cl)c2)C(N)=N1 | 27.9 |
| O=C(NCCc1ccccc1F)C1CCC(=O)N(Cc2ccc(Cl)cc2)C1 (stereo not drawn) | -32.5 |
| CCCC(c1nnnn1CC(=O)OCC)N(Cc1cc2c(C)cc(C)cc2[nH]c1=O)C1CCCC1 (stereo not drawn) | 22.1 |
| CN1CCN(C(=O)c2cnn(-c3ccccc3)c2NC(=O)c2cccs2)CC1 | -29.2 |
| CCS(=O)(=O)c1ccc2oc(Nc3cccc(OC)c3)nc2c1 | 9.78 |
| CCN(CC)c1ncc(C#N)c(N)n1 | 8.37 |
| COc1ccc(NC(=O)c2cncn2-c2ccccc2)cc1 | 13.7 |
| O=C1CCN(Cc2ccc(O)cc2)CCN1[C@H](CO)Cc1ccccc1 | 2.51 |
| CCCC(=O)NC(c1ccc(Cl)cc1Cl)c1ccc2cccnc2c1O (stereo not drawn) | 0.094 |
| COC(C(=O)Nc1ccc(F)c(F)c1)c1ccccc1 (stereo not drawn) | -13.7 |
| CC(C)CN(C(=O)CCC(=O)OCc1ccc(Cl)cc1Cl)c1c(N)n(CC(C)C)c(=O)[nH]c1=O | -47.3 |
| Cl.c1ccc(CC2=NCCN2)cc1 | 7.57 |
| Brc1ccc(-n2cc(-c3ccccc3)c3c(NN4CCOCC4)ncnc32)cc1 | -15.7 |
| COCCn1c(SCC(=O)NC2CCCC2)nnc1C(C)C | 22.6 |
| Cc1ccc(CN2CCN(/N=C\C=C\c3ccccc3)CC2)cc1 | -72.2 |
| CCc1nnc(NC(=O)c2cc(C)oc2C)s1 | -10 |
| COc1ccc(-c2cc(C(F)(F)F)nc(N3CCOCC3)n2)cc1 | 18.9 |
| N/C(Cc1ccccc1Sc1ccccc1)=N\O.O=C(O)/C=C\C(=O)O | -22.2 |
| CC(C)=CCN1CCN(Cc2cnc(-c3ccccc3)s2)CC1CCO (stereo not drawn) | -49.2 |
| CCOC(=O)C1(Cc2ccc(Cl)cc2)CCN(C(C)CCn2cccn2)CC1 (stereo not drawn) | -87.2 |
| COc1ccc(S(=O)(=O)N2CCC(NC(=O)c3ccccc3)CC2)cc1 | 17.8 |
| CCOC(=O)N1CCC(N2C(=O)c3ccccc3C2Nc2cccnc2)CC1 (stereo not drawn) | 1.81 |
| COc1ccccc1NC(=O)CN(Cc1ccco1)C(=O)c1ccc(Cl)nc1 | -28.4 |
| FC(F)(F)c1ccc2c(c1)n(Cc1ccccc1)c1[n+]2CCCCC1.[Cl-] | -24 |

| Structure (SMILES) | hERG current change (%, negative = inhibition) at 10uM [%] |
| --- | --- |
| O=C(O)C(=O)O.OC(COC(c1ccc(F)cc1)c1ccc(F)cc1)CN1CCCC(C(F)(F)F)C1 (stereo not drawn) | 10.8 |
| CCn1cc(C(=O)N2CCc3ccccc32)c(=O)c2cc(S(=O)(=O)N3CC(C)CC(C)C3)ccc21 (stereo not drawn) | -43.8 |
| Cn1c(Cn2c(=O)sc3ccccc32)nnc1SCc1ccccc1F | -19.9 |
| O=C(c1cc2ccccc2o1)N1CCC(N2CCC(C(=O)N3CCCC3)CC2)CC1 | -55.7 |
| O=c1c2ccccc2nc2c3ccccc3c(NCc3ccco3)nn12 | -17.8 |
| Cc1ccc(Nc2nc(N)c([N+](=O)[O-])c(N3CCOCC3)n2)cc1C | -13.9 |
| Cc1ccccc1N(CC(=O)NC1CCCCC1)C(=O)c1csnn1 | 8.46 |
| O=C(c1ccc(Cl)cc1)N1CCN(c2cccc3[nH]ccc23)CC1 | 3.68 |
| COc1ccc(C(=O)C2CCCN(Cc3ccc(C)s3)C2)c(OC)c1 (stereo not drawn) | -53.7 |
| Cc1ccc(S(=O)(=O)N(c2cccc(C(F)(F)F)c2)C2C=CS(=O)(=O)C2)cc1 (stereo not drawn) | 6.3 |
| CC(=O)NC(CC(=O)O)c1ccc([N+](=O)[O-])cc1 (stereo not drawn) | 10.6 |
| COc1ccc(-c2cc(=Nc3c(C)n(C)n(-c4ccccc4)c3=O)c3ccccc3o2)cc1 | -68.1 |
| O=C(CSc1ccc2nnc(-c3ccccn3)n2n1)Nc1nccs1 | -27.6 |
| N#Cc1nc(-c2cccs2)oc1NCc1ccco1 | -5.22 |
| c1coc(CNc2c3c(nc4ccccc24)CCC3)c1 | -78.7 |
| CCOC(=O)N1CCN(C(=O)CN(C)S(=O)(=O)c2ccc(Cl)cc2)CC1 | 8.13 |
| CNC(=O)CCCN1C(=O)c2ccccc2Sc2ncccc21 | 23.9 |
| Cc1cccc(C(=O)NCC(=O)N2CC=C(c3ccccc3)CC2)c1 | -40.9 |
| O=C(Cc1ccccc1)N1CCN(CC2CC=CCC2)CC1 (stereo not drawn) | -3.05 |
| CN1CCN(c2ccc([N+](=O)[O-])cc2NC(=O)c2ccccc2Cl)CC1 | -71.1 |
| O=C1CCCN1CCCNS(=O)(=O)c1ccc(F)cc1F | 8.77 |
| O=C(N/N=C/C=C/c1ccccc1)c1cnccn1 | 6.57 |
| CCn1c(SCC(=O)N2CCc3ccccc32)nnc1-c1ccncc1 | -7.04 |
| CC(=O)c1ccc(N2CCN(C(=O)Cc3ccccc3)CC2)c(F)c1 | -9.6 |
| CCCOc1ccc(OCCOCCN2CCc3ccccc3C2)cc1 | -64.7 |
| CN(Cc1ccccc1)CC(O)COc1ccc(CNCc2cc3ccccc3s2)cc1 (stereo not drawn) | -25.7 |
| CCc1cccc(CC)c1NC(=O)c1cccc(S(=O)(=O)N2CCN(C)CC2)c1 | -4.14 |

Reference: PMC4336329 (PLoS ONE, 2015)
